# Measured values reported in PubChem BioAssay.
# The source made the active and inactive calls.
# Legend:
# [1] = biological target: Albumin (Bos taurus) (UniProt P02769); assay: bovine serum albumin binders on microarray, profiling panel, artefact control for SMM control protein annotation, biochemical, small-molecule microarray, Alexa647 label, 635/667 nm fluorescence (AID 1118); conditions: BSA-A647 binding, fluorescence 635 nm, higher = more signal;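 further: score merges 667 nm emission intensity and signal-to-noise per printed compound spot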
# Albumin (Bos taurus), sequence (P02769 whole entry, looked up): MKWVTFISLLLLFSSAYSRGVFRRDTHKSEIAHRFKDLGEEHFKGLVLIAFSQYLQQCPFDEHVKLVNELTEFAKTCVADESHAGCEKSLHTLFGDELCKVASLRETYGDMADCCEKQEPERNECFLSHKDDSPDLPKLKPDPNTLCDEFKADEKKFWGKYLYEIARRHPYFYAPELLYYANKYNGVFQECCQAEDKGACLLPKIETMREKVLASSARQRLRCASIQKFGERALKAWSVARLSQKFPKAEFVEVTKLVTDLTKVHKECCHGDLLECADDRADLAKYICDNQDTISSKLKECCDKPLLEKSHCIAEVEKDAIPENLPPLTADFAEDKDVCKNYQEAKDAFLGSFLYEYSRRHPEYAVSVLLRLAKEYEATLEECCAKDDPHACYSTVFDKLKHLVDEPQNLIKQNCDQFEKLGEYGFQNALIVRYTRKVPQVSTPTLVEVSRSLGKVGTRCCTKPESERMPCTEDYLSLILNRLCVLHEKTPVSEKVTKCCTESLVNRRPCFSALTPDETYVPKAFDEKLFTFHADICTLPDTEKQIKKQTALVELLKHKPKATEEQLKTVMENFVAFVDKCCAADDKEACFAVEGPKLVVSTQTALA
# [2] = small-molecule microarray binders of probe aXIP, primary screen, biochemical, NeuroSMM set, 635/667 nm fluorescence (AID 1119); conditions: higher = more signal, called active from +8 up or from −8 down;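 further: probe is the protein aXip251-270 applied at 1 µg/mL to compound-printed slides; binding of probe to printed compounds measured as 667 nm fluorescence plus signal to noise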
# [3] = small-molecule binders of probe aNOTCH3, primary screen, biochemical, small-molecule microarray, 635/667 nm fluorescence (AID 1120); conditions: higher = more signal;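 further: probe is a biotin-tagged antibody raised against NOTCH3 rather than NOTCH3 protein; score merges spot fluorescence near 667 nm with spot signal to noise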
# [4] = small-molecule binders of probe aNOTCH2, primary screen, biochemical, small-molecule microarray, 635/667 nm fluorescence (AID 1121); conditions: higher = more signal;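 further: score merges feature fluorescence read at 667 nm with its signal to noise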
# [5] = biological target: Carbonic anhydrase 2 (Homo sapiens) (UniProt P00918); assay: CAII small-molecule binders, profiling panel, biochemical, small-molecule microarray, Alexa647-labelled CAII (AID 1122); conditions: CAII-A647 binding fluorescence, higher = more signal
# [6] = COS7 lysate on small-molecule microarray, probe aHis, 635 nm (AID 1123); conditions: COS7 cell lysate, fluorescence, higher = more signal;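 further: z-score combines 667nm fluorescence intensity with signal-to-noise per printed compound spot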
# [7] = compound binding in COS7 lysate, probe aLAP1, primary screen, cell lysate, small-molecule microarray (AID 1124); conditions: probe aLAP1, fluorescence, higher = more signal;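 further: lysate comes from COS7 cells expressing LAP1 and is applied at 0.3 µg/mL; score merges spot fluorescence near 667 nm with signal-to-noise over triplicate slides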
# [8] = system: Sam68 (KHDRBS1); assay: Sam68 small-molecule binders, primary screen, biochemical, small-molecule microarray, 635 nm fluorescence (AID 1125); conditions: small-molecule microarray binding, higher = more signal;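 further: score merges 667 nm channel intensity with signal to noise over triplicate slides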
# [9] = system: Chordin-like protein 2 (CHRDL2); assay: CHRDL2 small-molecule binders, primary screen, biochemical, small-molecule microarray, 635 nm fluorescence (AID 1126); conditions: small-molecule microarray binding, fluorescence 635 nm; higher = more signal;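 further: printed compound slides probed with Chrdl2 protein at 4 µg/mL for 1 h at 4 C; score merges 667 nm emission intensity with signal to noise over three replicate slides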
# [10] = biological target: Concanavalin-A (Canavalia ensiformis) (UniProt P02866); assay: ConA small-molecule binders, primary screen, artefact control for SMM control protein annotation, biochemical, small-molecule microarray, Alexa647 label, 635 nm (AID 1127); conditions: ConA-A647 binding fluorescence, higher = more signal;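 further: z combines 667 nm emission intensity with signal-to-noise across three replicate slides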
# Concanavalin-A (Canavalia ensiformis), sequence (P02866 whole entry, looked up): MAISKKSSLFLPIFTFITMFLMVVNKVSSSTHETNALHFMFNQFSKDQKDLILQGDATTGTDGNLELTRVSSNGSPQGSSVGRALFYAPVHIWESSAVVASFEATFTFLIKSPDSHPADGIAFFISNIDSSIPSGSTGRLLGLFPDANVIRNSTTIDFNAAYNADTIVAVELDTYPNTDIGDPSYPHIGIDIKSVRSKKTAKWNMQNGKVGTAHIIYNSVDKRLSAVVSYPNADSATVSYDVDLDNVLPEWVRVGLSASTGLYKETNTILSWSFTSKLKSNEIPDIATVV
# [11] = anti-His antibody binders, primary screen, artefact control for SMM control protein annotation, biochemical, small-molecule microarray, 635 nm fluorescence (AID 1128); conditions: anti-His Alexa647 antibody binding, higher = more signal;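 further: score merges feature fluorescence with signal-to-noise for each printed compound spot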
# [12] = system: Human papillomavirus type 1a E7 protein (residues 1-88); assay: HPV1a E7 small-molecule binders, primary screen, biochemical, small-molecule microarray, residues 1-88, 635 nm (AID 1129); conditions: small-molecule microarray binding, fluorescence 635 nm; higher = more signal
# [13] = biological target: Focal adhesion kinase 1 (Homo sapiens) (UniProt Q05397); assay: small-molecule microarray binders of FAK, primary screen, biochemical, 635/667 nm fluorescence, BSA, DTT (AID 1130); conditions: PTK2 binding, 635 nm fluorescence, higher = more signal;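 further: composite of spot emission at 667 nm and signal to noise over triplicate slides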
# Focal adhesion kinase 1 (Homo sapiens), sequence (Q05397 whole entry, looked up): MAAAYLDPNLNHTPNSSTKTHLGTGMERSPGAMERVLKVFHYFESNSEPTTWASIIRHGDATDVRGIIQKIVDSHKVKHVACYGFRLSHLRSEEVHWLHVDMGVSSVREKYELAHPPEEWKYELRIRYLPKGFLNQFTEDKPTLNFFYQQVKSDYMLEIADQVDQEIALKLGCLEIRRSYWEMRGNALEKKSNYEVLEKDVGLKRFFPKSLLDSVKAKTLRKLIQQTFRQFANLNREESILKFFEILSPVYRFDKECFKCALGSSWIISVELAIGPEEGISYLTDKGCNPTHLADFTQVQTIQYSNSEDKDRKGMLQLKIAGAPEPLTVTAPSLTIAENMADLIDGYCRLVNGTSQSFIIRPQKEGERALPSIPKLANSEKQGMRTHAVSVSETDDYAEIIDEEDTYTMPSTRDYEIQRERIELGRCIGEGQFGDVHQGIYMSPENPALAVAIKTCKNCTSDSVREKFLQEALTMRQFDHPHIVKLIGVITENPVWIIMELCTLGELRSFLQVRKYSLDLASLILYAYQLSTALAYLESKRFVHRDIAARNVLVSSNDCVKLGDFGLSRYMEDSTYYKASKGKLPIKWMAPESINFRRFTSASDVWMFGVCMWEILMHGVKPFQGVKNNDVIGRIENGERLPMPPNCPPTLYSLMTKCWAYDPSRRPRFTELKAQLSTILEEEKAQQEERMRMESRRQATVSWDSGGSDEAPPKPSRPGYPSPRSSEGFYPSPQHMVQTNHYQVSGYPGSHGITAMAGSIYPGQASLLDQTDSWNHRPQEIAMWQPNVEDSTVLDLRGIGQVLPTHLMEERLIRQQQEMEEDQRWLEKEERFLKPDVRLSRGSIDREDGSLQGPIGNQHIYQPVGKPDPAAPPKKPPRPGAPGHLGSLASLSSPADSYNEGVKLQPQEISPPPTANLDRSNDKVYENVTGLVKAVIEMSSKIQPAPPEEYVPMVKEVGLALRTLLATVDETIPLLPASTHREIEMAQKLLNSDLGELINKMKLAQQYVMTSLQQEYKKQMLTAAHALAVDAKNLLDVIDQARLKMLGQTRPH
# [14] = system: Fibrinogen (Alexa647-labelled); assay: fibrinogen binders on compound microarrays, profiling panel, artefact control for SMM control-protein annotation, biochemical, small-molecule microarray, 635/667 nm fluorescence (AID 1131); conditions: fibrinogen-A647 binding fluorescence, higher = more signal;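 further: z-score merges 667 nm fluorescence with per-spot signal-to-noise over triplicate slides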
# [15] = biological target: Follistatin (Homo sapiens) (UniProt P19883); assay: follistatin binders on small-molecule microarrays, primary screen, biochemical, small-molecule microarray, 635/667 nm fluorescence (AID 1132); conditions: FST binding, 635 nm fluorescence, higher = more signal
# Follistatin (Homo sapiens), sequence (P19883 whole entry, looked up): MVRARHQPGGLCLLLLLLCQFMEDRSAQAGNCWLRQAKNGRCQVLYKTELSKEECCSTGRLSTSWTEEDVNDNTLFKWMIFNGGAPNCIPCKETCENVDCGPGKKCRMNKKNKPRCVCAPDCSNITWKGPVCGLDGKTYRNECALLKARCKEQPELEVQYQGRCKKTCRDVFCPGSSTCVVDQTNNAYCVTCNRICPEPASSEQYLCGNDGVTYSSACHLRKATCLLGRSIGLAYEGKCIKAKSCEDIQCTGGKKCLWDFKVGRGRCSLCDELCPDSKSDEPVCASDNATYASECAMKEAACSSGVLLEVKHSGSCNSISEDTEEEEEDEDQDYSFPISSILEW
# [16] = biological target: Fibroblast growth factor 2 (Homo sapiens) (UniProt P09038); assay: FGF2 binders on small-molecule microarrays, primary screen, biochemical, small-molecule microarray, 635/667 nm fluorescence (AID 1133); conditions: small-molecule microarray binding, FGF2, fluorescence 635/667; higher = more signal
# Fibroblast growth factor 2 (Homo sapiens), sequence (P09038 whole entry, looked up): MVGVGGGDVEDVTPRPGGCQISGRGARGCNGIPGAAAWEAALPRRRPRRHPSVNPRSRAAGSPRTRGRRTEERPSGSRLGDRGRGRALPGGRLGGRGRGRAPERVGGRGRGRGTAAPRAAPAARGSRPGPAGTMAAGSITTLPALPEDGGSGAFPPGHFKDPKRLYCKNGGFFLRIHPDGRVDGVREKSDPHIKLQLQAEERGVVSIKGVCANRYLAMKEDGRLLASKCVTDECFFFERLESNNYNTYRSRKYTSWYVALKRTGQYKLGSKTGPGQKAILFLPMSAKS
# [17] = mitochondrial membrane potential change in A549 cells, profiling panel, cell-based, JC-1 fluorescence, basal, 24 h, 100 nL (AID 1138); conditions: higher = more signal;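 further: A549 lung adenocarcinoma cells under basal conditions with no added stimulus; test concentration not given here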
# [18] = system: Lefty1; assay: Lefty1 binders on small-molecule microarrays, primary screen, biochemical, small-molecule microarray, 635/667 nm fluorescence (AID 1139); conditions: small-molecule microarray binding, fluorescence 635/667; higher = more signal
# [19] = system: wheat germ agglutinin (Triticum aestivum), Alexa647-labelled; assay: wheat germ agglutinin binders on compound microarrays, profiling panel, artefact control for SMM control-protein annotation, biochemical, small-molecule microarray, 635/667 nm fluorescence (AID 1140); conditions: WGA-A647 binding, 635 nm fluorescence, higher = more signal;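 further: score merges 667 nm feature emission with signal to noise over triplicate slides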
# [20] = biological target: Luciferin 4-monooxygenase (Photinus pyralis) (UniProt P08659); assay: firefly luciferase enzyme inhibitors, primary screen, biochemical, luminescence, purified enzyme, 2006 set (AID 1141); conditions: SteadyGlo luminescence, 30 min, higher = more signal, called active from +8 up or from −8 down;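 further: cell-free assay with purified firefly luciferase at 100 ng per well in PBS; test concentration not given here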
# Luciferin 4-monooxygenase (Photinus pyralis), sequence (P08659 whole entry, looked up): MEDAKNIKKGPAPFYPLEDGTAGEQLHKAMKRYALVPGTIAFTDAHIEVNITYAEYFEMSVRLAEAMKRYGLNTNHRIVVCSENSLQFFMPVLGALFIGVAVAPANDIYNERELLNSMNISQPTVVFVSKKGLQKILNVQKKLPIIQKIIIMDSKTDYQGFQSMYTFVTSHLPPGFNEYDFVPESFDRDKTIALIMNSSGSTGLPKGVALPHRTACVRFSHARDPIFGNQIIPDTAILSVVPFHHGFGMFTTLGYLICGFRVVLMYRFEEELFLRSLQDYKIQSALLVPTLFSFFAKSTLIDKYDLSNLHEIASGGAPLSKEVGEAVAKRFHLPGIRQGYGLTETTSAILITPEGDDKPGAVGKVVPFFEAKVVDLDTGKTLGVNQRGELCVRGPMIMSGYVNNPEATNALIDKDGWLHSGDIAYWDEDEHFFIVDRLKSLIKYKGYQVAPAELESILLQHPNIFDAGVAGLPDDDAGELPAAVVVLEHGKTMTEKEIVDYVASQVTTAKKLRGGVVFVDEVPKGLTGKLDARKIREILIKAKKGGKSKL
SMILES,composite z-score [1],composite Z-score [2],composite z-score [3],composite z-score [4],composite z-score [5],composite z-score [6],composite z-score [7],composite z-score [8],composite z-score [9],composite z-score [10],composite z-score [11],composite z-score [12],composite z-score [13],composite z-score [14],composite z-score [15],composite z-score [16],z-score [17],composite z-score [18],composite z-score [19],z-score [20]
Cc1ccc(S[C@]2(C(=O)O)CC(=O)N(C3CCCCC3)[C@@H]2c2ccc(CO)cc2I)cc1,0.905,0.258 (inactive),0.175,-0.013,0.331,2.84,1.01,1.29,-0.565,1.02,0.96,1.22,-0.155,0.745,1.19,0.101,-0.996,-0.163,0.89,0.453 (inactive)
CCCCN1CC=CC23O[C@@H]4/C=C\CCC(C)OC(=O)C4[C@H]2C(=O)N(CCCO)[C@@H]3C1=O (stereo not given in full),-0.741,0.986 (inactive),-0.41,-0.171,0.283,-0.0462,0.359,-0.62,-1.38,0.12,1.41,-0.708,-0.198,-0.992,-0.885,-1.24,-0.573,-0.46,-0.588,0.821 (inactive)
C=CCC(OC(C)=O)[C@@H]1[C@@H](N(Cc2cccc3ccccc23)C(=O)Cc2ccc(F)cc2)c2cc(OCCCO)ccc2N1C(=O)c1ccc2ccccc2c1 (stereo not given in full),-0.0241,-0.748 (inactive),-0.0111,-0.104,-0.0968,0.0036,-0.353,-0.0562,0.235,-0.15,0.301,-0.247,0.114,0.131,0.7,-0.328,1.03,0.117,0.0096,0.739 (inactive)
NCCCCCCNC(=O)[C@@H]1C[C@@H]2C(=O)N[C@@H](CCCCN)C(=O)N2[C@@H]1c1ccc(O)cc1,-1.58,1.7 (inactive),-0.0431,-0.0386,0.782,1.68,1.18,0.762,0.667,0.0619,1.91,0.153,0.353,-1.97,0.998,1,-0.903,0.731,0.961,0.715 (inactive)
Cc1cc(C)c(C(O)C2C=CC3C(=O)N(c4ccccc4)C(=O)C3N2Nc2ccccc2F)c(C)c1 (stereo not given),0.553,0.224 (inactive),0.0602,0.0278,0.365,1.08,0.725,-0.186,0.0036,0.511,1.29,-0.103,0.39,0.859,0.0286,-0.435,-0.909,-0.589,0.403,-0.746 (inactive)
COc1ccc(C#Cc2ccc3c(c2)[C@]2(C(=O)N3)[C@H](c3ccc(O)cc3)N3[C@H](c4ccccc4)[C@H](c4ccccc4)OC(=O)[C@H]3[C@@H]2C(=O)Nc2nc3ccccc3s2)cc1,0.67,0.276 (inactive),-0.014,0.117,0.61,2.47,0.98,1.29,0.428,1.08,0.269,1.25,0.359,0.983,1.29,0.964,-2.1,0.882,0.768,-1.28 (inactive)
CC(c1ccccc1)C(O)C1C=CC2C(=O)N(C)C(=O)C2N1Nc1ccccc1 (stereo not given),0.921,0.318 (inactive),0.5,-0.0067,0.601,2.5,0.406,1.31,-0.826,1.21,1.79,1.24,0.322,1.02,0.777,-0.579,-0.0184,-0.17,1.21,0.206 (inactive)
CCOC(=O)C[C@H]1[C@H](OC(=O)c2ccc(C(=O)c3ccccc3)cc2)[C@@H](NC(=O)CC(C)C)c2cc(OCCCO)ccc2N1C(=O)c1ccccc1,0.415,-0.24 (inactive),0.104,-0.0357,0.351,1.01,-0.0609,1.3,0.262,1.05,0.152,1.11,0.188,0.965,0.839,0.609,1.63,1.26,0.227,-0.675 (inactive)
COC(=O)[C@@H]1N=C(c2ccc(OCCCO)cc2)O[C@@H]1c1ccccc1,0.258,0.536 (inactive),-0.206,-0.104,0.7,0.387,-0.342,-0.826,-1.89,-0.324,1.33,-0.314,-0.137,-0.887,-1.36,-0.837,0.135,-0.447,-0.0306,-13.4 (active)
CC(C)[Si]1(C(C)C)OCc2cc(C3CC3)nc(-c3ccc(Oc4ccccc4)cc3)c21,-0.808,-0.26 (inactive),-0.177,-0.108,-0.204,0.0215,-0.238,-0.459,-0.368,-0.725,-0.33,-1.1,-0.0826,-0.753,-0.538,-0.206,0.546,-0.365,-0.596,-0.311 (inactive)
COC(=O)[C@@]1(Cc2ccc(F)cc2)[C@H]2c3cc(C(=O)N4CCCC4)n(Cc4ccc(C)c(F)c4F)c3C[C@H]2CN1C(=O)c1ccccc1,1.04,-0.474 (inactive),-0.0304,0.219,0.834,0.922,1.14,-0.451,-0.186,-0.927,1.39,0.821,0.572,0.511,-0.115,-0.132,-0.494,-0.605,0.921,-12.5 (active)
CCOC(=O)C1=C[C@@H](c2ccccc2)N(S(=O)(=O)c2ccc(C)cc2)[C@H]1c1ccc(OC)cc1,0.72,-0.0164 (inactive),0.815,0.493,0.614,1.71,0.755,1.32,-0.224,1.1,0.546,0.957,0.501,0.935,0.609,0.217,1.77,-0.0395,1.11,1.51 (inactive)
CCCCCN1CC=CC23O[C@@H]4/C=C\CCCOC(=O)C4[C@H]2C(=O)N(C(C)CO)[C@@H]3C1=O (stereo not given in full),0.356,0.0199 (inactive),-0.427,-0.169,0.839,0.626,-0.0467,0.0008,-1.14,-0.734,0.465,-0.402,-0.249,0.659,-0.87,-1.08,0.17,-0.476,0.916,-0.179 (inactive)
NCCCCCNC(=O)[C@H]1C[C@H]2C(=O)N3CCC[C@H]3C(=O)N2[C@H]1c1cccc(OCCO)c1,0.729,0.325 (inactive),0.185,0.0305,0.705,1.59,0.466,0.967,0.18,0.894,3.3,0.987,0.0204,0.83,0.208,-0.146,-0.705,-0.285,1.29,-0.165 (inactive)
CCOC(=O)C[C@H]1[C@H](OC(=O)Cc2ccc3c(c2)OCO3)[C@@H](NC(=O)c2ccc3ccccc3n2)c2cc(OCCCO)ccc2N1C(=O)c1ccc2ccccc2n1,0.208,-0.0069 (inactive),-0.0646,-0.135,0.371,0.986,0.171,0.796,0.0741,1.07,0.267,0.496,0.629,0.913,0.497,0.13,3.18,0.37,0.754,-1.83 (inactive)
CCCNC(=O)[C@@]1(C)c2ccccc2C(=O)N(c2ccc(C)cn2)[C@H]1c1ccc(CO)cc1,-0.0296,0.164 (inactive),-0.246,-0.108,0.699,-0.604,-0.105,-0.264,0.0286,-0.283,0.0998,-0.268,0.23,-1.78,0.169,-0.465,0.672,-0.0558,-0.311,-0.714 (inactive)
CC(C)N1C(=O)C[C@@](C(=O)NC2CC2)(c2ccc([N+](=O)[O-])cc2)[C@H]1c1ccc(CO)cc1,-1.1,-0.239 (inactive),-0.339,-0.14,0.525,2.95,0.965,-0.203,-1.08,-0.0039,1.7,-0.0823,0.403,-0.793,0.323,0.362,-0.544,-1.11,-0.545,-0.254 (inactive)
